Bioassay records deposited in PubChem by several laboratories.
Shown are actives, neighbours in structure and some others; about 3.3% of the full set was active somewhere.
SSB-PriA inh – inhibitors of Klebsiella pneumoniae PriA binding to SSB C-terminal tail, primary screen, biochemical, AlphaScreen | PriA–SSB C-terminal tail interaction (Klebsiella pneumoniae) | 430,000 compounds, 0.6% hits | AID 1272365, 2023 | inhibition, % at 33 µM | AlphaScreen SSBct-PriA binding, biotinylated peptide; in the data active = inhibition mostly above about 37%, no sharp cut-off; inactive = mostly below about 20%
MazEF act – activators of E. coli MazEF toxin-antitoxin RNase, primary screen, biochemical, fluorescence, uHTS; 350,000 compounds, 0.32% hits; AID 504720, 2011; FAM/BHQ RNA-DNA oligo cleavage fluorescence, 5 h; Endoribonuclease toxin MazF (Escherichia coli (strain K12)), P0AE70; activation, % at 20 µM; in the data active = activation above about 50%
Anthrax LF prot – Bacillus anthracis LF protease inhibitors, primary screen, biochemical, multiplex microsphere, MLPCN library. multiplex microsphere protease cleavage assay. inhibition, % at 10 µM. 360,000 compounds, 0.12% hits. AID 588501, 2011
Target sequence (P15917 whole entry, looked up): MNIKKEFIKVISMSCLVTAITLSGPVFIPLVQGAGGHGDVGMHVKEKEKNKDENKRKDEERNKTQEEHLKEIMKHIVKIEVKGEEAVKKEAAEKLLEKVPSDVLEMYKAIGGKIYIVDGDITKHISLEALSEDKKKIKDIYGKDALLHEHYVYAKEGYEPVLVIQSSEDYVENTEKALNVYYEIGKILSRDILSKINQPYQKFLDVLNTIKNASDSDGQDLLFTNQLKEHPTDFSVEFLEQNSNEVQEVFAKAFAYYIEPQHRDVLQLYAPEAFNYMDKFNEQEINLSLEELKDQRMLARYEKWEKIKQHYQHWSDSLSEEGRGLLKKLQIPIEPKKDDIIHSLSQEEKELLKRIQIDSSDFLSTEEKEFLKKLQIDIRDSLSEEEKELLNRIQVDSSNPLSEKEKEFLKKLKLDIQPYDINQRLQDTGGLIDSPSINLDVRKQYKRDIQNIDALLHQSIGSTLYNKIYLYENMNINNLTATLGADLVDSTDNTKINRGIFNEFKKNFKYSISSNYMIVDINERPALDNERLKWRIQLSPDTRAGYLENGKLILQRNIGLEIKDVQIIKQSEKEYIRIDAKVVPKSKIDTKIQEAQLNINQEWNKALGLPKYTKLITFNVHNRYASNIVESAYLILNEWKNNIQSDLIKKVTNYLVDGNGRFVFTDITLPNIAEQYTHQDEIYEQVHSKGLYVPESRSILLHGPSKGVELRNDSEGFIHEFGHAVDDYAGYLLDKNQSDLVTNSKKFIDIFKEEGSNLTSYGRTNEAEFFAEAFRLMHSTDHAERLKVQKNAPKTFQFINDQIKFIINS
BoNT A protease – BoNT/A light chain protease inhibitors, primary screen, biochemical, flow cytometry, MLPCN library | Botulinum neurotoxin type A light chain protease (Clostridium botulinum A str. ATCC 3502) | multiplex microsphere protease substrate cleavage | inhibition, % at 10 µM | 360,000 compounds, 0.17% hits | AID 588499, 2011
BoNT F protease – BoNT/F light chain protease inhibitors, primary screen, biochemical, flow cytometry, MLPCN library; 360,000 compounds, 0.22% hits; Multiplex microsphere protease cleavage assay; inhibition, % at 10 µM; AID 588497, 2011; Botulinum neurotoxin type F light chain protease (Clostridium botulinum); in the data active = inhibition above about 35%, passing the limit was not always enough; inconclusive = no clear call, values can overlap the other calls
Bead autofluor – compound fluorescence in toxin protease inhibitor counterscreen. fluorescence intensity (no concentration beside the values). 360,000 compounds, 3.1% hits. compound autofluorescence counterscreen, microsphere flow cytometry; active compounds read high; in the data active = fluorescence intensity above about 16000; inconclusive = no clear call, values can overlap the other calls
Numbers stand for hits; . = inactive; ? = inconclusive; / = no result given. Cut-off read from the data, not from the text of the source, unless noted: active = inhibition above about 30%; inconclusive = no clear call, values can overlap the other calls; inactive = below that.

SMILES	SSB-PriA inh	MazEF act	Anthrax LF prot	BoNT A protease	BoNT F protease	Bead autofluor
Cc1cc(C=C2C(=O)c3ccccc3C2=O)c(C)n1-c1ccccc1	.	156	.	.	.	.
CCOc1cc(NC(=S)Nc2ccccc2)c(OCC)cc1NC(=O)c1ccccc1	.	.	.	.	.	23797
O=C(COc1coc(CN2CCc3ccccc3C2)cc1=O)Nc1ccc(F)cc1	.	.	/	/	/	/
Cc1cc(NC(=O)CN2CCN(c3ccccc3O)CC2)no1	.	.	.	.	.	17083
O=C(Cc1cccc2ccccc12)NCc1cc(-c2cccs2)on1	.	/	/	/	/	/
Cc1cc2c(c(=O)n1CCCn1ccnc1)C(c1ccco1)C(C#N)=C(N)O2 (configuration not stated)	.	.	.	.	.	22337
Cc1ccc(OCc2nc(C#N)c(N3CCC(C(N)=O)CC3)o2)cc1	56	/	/	/	/	/
Brc1ccc(Cn2c(-c3cncs3)nc3ccccc32)cc1	.	.	.	.	.	.
O=C(NCCn1nc(-c2ccncc2)cc1C1CC1)[C@H]1CC(=O)N(c2ccc(Cl)cc2)C1	.	/	/	/	/	/
COc1ccc(OC)c(-c2nnc(NC(C)=O)o2)c1	.	/	/	/	/	/
O=P(Nc1cccnc1)(Oc1ccccc1Cl)Oc1ccccc1Cl	.	.	30	.	86	.
COC(=O)c1ccc(NC(=O)Cn2nc(-c3ccncc3)nc2SCC(=O)Nc2nccs2)cc1	.	56	.	.	.	.
NC(=O)Cc1csc(SCc2ccc(Br)cc2)n1	.	/	/	/	/	/
Cc1ccc2c(c1)CCCN2C(=O)c1c(C)noc1C	.	.	.	.	.	22666
O=C1CSC(=Nc2cc(Cl)ccc2Cl)N1	.	.	.	.	.	22505
O=C1c2ccccc2NC2(CCCCC2)N1c1ccc(O)cc1	.	.	53.9	.	155.7	.
O=C(Nc1ccnc(-c2cccnc2)n1)c1cccc(Cl)c1Cl	.	.	.	.	.	22659
Cc1cc(C)cc(NS(=O)(=O)c2ccc3oc(=O)ccc3c2)c1	.	.	.	.	.	23250
COc1ccc(NC(=O)CSc2nnc(-c3ccccc3C)n2C)cc1	.	.	.	?	.	19446
Cc1ccc(C(O)=C2C(=O)C(=O)N(c3cc(C)on3)C2c2cccc(Cl)c2)cc1 (configuration not stated)	.	/	/	/	/	/
COC(=O)c1sc2cccc(F)c2c1S(=O)(=O)NCc1cccnc1	52.0	/	/	/	/	/
COc1ccc(-c2nc3sc(CCNS(=O)(=O)c4ccc(F)cc4C)c(C)n3n2)cc1	.	/	/	/	/	/
O=C(CSc1nnc(-c2ccc(Cl)cc2)n1-c1ccccc1)N/N=C/c1ccccc1C(=O)O	/	.	.	.	41	.
COC(=O)c1c(NC(=O)c2ccc(Br)s2)sc2c1CCCCC2	.	/	/	/	/	/
O=C(Nc1ccc(-c2ccc(N3CCOCC3)nn2)cc1)c1ccc(Cl)c([N+](=O)[O-])c1	.	/	/	/	/	/
SMILES	SSB-PriA inh	MazEF act	Anthrax LF prot	BoNT A protease	BoNT F protease	Bead autofluor
COc1ccc(Cl)cc1NC(=O)CSc1nccn1Cc1ccc2c(c1)OCO2	45	/	/	/	/	/
CCOC(=O)N1CCN(c2nc(-c3ccco3)cc(C(F)(F)F)n2)CC1	.	.	.	.	.	.
CN(C)c1cccc(C(=O)NCC2(Sc3ccccc3)CCOCC2)c1	.	/	/	/	/	/
O=C(NN=Cc1ccc2cccc(OCc3ccccc3)c2n1)c1ccc(Cl)cc1	.	/	/	/	/	/
O=[N+]([O-])c1cc(S(=O)(=O)Nc2cccc(C(F)(F)F)c2)ccc1-n1nnc2ccccc21	.	.	.	.	.	.
c1ccc(-c2nc(-n3cnc4ccccc43)c3cc(-c4ccccc4)sc3n2)cc1	.	/	/	/	/	/
Oc1cc2c(cc1CN1CCc3ccccc3C1)OCO2	.	.	.	.	.	.
Cc1ccc(OCc2nc(-c3ccccc3)no2)c(C)c1	.	.	/	/	/	/
Cc1ccc(-c2c3c([nH]c(=S)c2C#N)CCCC3)o1	.	88.3	.	?	.	24820
COc1ccc(C2SCC(=O)Nc3c2c(C)nn3-c2ccccc2)cc1OC (configuration not stated)	.	.	.	.	.	23949
COCCNc1nc(SC)nc2c1cnn2CCNC(=O)c1cccs1	.	/	/	/	/	/
NC(=O)C1CCN(C(=O)c2n[nH]nc2-c2ccccc2)CC1	.	/	/	/	/	/
CC(=O)Nc1cccc(NC(=O)CCn2cnc3cc(C)c(C)cc32)c1	.	.	.	.	.	22641
O=C(c1ccc2ccccc2c1)N1CCCC1	.	.	.	.	.	.
NNc1nc(Nc2ccc([N+](=O)[O-])cc2)nc(N2CCCCCC2)n1	54	.	.	.	.	.
COc1ccc(-c2cn3c(CCC(=O)Nc4ccc5c(c4)OCO5)csc3n2)cc1	38	/	/	/	/	/
Cc1ccc(NC(=O)c2ccc(C#CC3(O)CCCCC3)cc2)cc1C	.	.	.	.	.	22190
COc1ccc(CCNC(=O)c2ccc(CS(=O)(=O)c3ccc(Cl)cc3)o2)cc1OC	.	.	.	.	.	17952
O=C(Nc1c2c(nn1-c1ccc(F)cc1)CS(=O)(=O)C2)C12CC3CC(CC(C3)C1)C2	.	.	.	?	.	24380
CCOC(=O)c1cnn(CCOC(=O)c2ccc(F)cc2)c1NC(=O)c1ccc(F)cc1	.	.	.	.	.	.
Cc1cc(OC2CCN(C(=O)CSCc3ccccc3)CC2)cc(=O)o1	.	/	/	/	/	/
CCCOc1ccc(C(=O)C(CN2CCOCC2)c2ccccc2)cc1 (configuration not stated)	.	.	.	.	.	.
O=C(c1ccc(Br)cc1)C1CCc2occc2C1=O (configuration not stated)	.	.	.	.	.	22206
CN1CCN(C(=O)c2ccc(Cl)cc2)CC1	.	.	.	.	.	.
NC(=O)CSc1nnnn1-c1ccc(OC(F)(F)F)cc1	.	.	.	?	.	23160
Cc1ccc(C([O-])=C(C(=S)NCc2ccco2)[n+]2ccccc2)cc1[N+](=O)[O-]	.	/	/	/	/	/
CCNC(=O)CSc1nnc(-c2ccc(OC)cc2)n1CC(C)C	.	.	.	.	.	21420
COc1ccc(-c2nc(C)c(CCNC(=O)c3ccc(Br)o3)s2)cc1OC	.	/	/	/	/	/
O=C(/C=C/c1ccc(-c2ccccc2[N+](=O)[O-])o1)c1ccc(F)cc1	.	.	.	.	.	.
O=C(NCCn1ccc(-c2ccccn2)n1)[C@H]1CC(=O)N(c2ccccc2)C1	.	/	/	/	/	/
